# TEAD-YAP block: TEAD-YAP interaction inhibition | inhibition, % at 9.12 µM | HEK-TIYL cells, TEAD-Gal4/YAP UAS-luciferase luminescence | hit rate 1.4% among 640,000; in the data active = inhibition above about 32%
# GPR151 activ: activators of human GPR151; Q8TDV0; PathHunter beta-arrestin GPR151 cells, luminescence; activation, % at 11.2 µM; hit rate 1% among 650,000; AID 1508602; in the data active = activation above about 4.9%
# FBW7 activator: activators of human E3 ligase FBW7; AlphaScreen FBW7–phospho-cyclin E peptide binding, activator screen; normalized activity (activation), % at 26.1 µM; AID 1259310; hit rate 0.13% among 650,000; in the data active = normalized activity above about 1.9%;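 also: purified mutant Fbw7 with reduced substrate affinity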
# MITF primary: human MITF inhibition, primary screen | AID 1259374 | O75030 | hit rate 0.91% among 650,000 | AlphaScreen MITF homodimerization, bead proximity signal | inhibition, % at 2.6 µM; in the data active = inhibition above about 50%
# Target sequence (O75030 whole entry, looked up): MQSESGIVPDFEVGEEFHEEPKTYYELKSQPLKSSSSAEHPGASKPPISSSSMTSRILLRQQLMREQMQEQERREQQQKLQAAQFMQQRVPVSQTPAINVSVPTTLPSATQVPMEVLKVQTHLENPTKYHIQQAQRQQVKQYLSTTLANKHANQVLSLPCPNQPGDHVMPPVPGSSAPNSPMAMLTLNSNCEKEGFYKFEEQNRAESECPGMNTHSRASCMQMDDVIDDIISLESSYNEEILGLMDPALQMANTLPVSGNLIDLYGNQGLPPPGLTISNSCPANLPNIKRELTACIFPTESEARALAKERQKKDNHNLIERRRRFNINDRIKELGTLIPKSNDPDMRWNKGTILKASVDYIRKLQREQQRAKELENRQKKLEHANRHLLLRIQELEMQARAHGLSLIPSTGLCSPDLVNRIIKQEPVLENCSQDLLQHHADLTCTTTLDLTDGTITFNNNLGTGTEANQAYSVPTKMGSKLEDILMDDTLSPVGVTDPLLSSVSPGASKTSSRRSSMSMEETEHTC
# GPR151 conf act: human GPR151 activation, confirmation screen. shares compounds with GPR151 activ. GPR151 PathHunter beta-arrestin cells, luminescence, 90 min; % of EA-reagent control over plate median. activation, % at 11.2 µM. 6,700 tested, under 10 active. AID 1508609;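 active = mean percent activation across replicates above the confirmation screen cutoff of 4.91%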
# GPR119 counter: activates human GPR119 in a GPR151 counter-screen; shares compounds with GPR151 activ; GPR119 PathHunter beta-arrestin cells, luminescence, 90 min; 0 = compound-well median, 100 = enzyme-acceptor control; activation, % at 11.2 µM; hit rate 0.3% among 6,700;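 active = mean percent activation in the counterscreen above 29.09%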;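 also: counterscreen on off-target GPR119 to flag nonselective hits from the GPR151 activator screen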
# Hits are given with their value; . = inactive; / = not tested or not shown. Hits are enriched below; roughly 3.5% of the tested compounds scored in any of these assays.
SMILES,TEAD-YAP block,GPR151 activ,FBW7 activator,MITF primary,GPR151 conf act,GPR119 counter
O=C(CSc1nnc(-c2ccccc2O)o1)N1CCc2ccccc21,.,6.3,.,.,.,.
CC(C)N(CCNc1nc(Nc2cccc(N(C)C)c2)nc2c1ncn2-c1ccsc1)C(C)C,.,5.7,.,.,.,.
Cc1ccc([N+](=O)[O-])cc1NC(=O)c1ccccc1Cl,.,.,.,.,/,/
CCOC(=O)Nc1ccc2c(CN3CCN(CC)CC3)cc(=O)oc2c1,.,.,.,.,/,/
N#Cc1ccc(C(=O)NCc2nc(-c3ccncc3)n[nH]2)cc1,.,5.3,.,.,.,.
Cc1c(C(=O)Nc2ccc3oc(-c4cccnc4)nc3c2)cccc1[N+](=O)[O-],.,11,.,.,.,.
CC(C)Oc1ccc(C(=O)NC(=S)N2CCOCC2)cc1,.,13,.,.,.,.
Cc1cc(NC(=O)C(=O)NC(C)C)ccc1Br,.,6.4,.,.,.,.
CCOC(=O)C(=O)Nc1ncc(Cl)s1,.,5.4,.,.,.,.
O=C(Nc1ccc(Cl)cc1Cl)c1cccc(-n2cnnn2)c1,.,.,.,.,/,/
O=C(NC1(C(=O)Nc2ccc(Br)cc2)CCCCC1)c1cccc(O)c1,.,5.5,.,.,.,.
O=C(Cc1ccccc1[N+](=O)[O-])Nc1ccc2c(c1)OCO2,.,.,.,.,/,/
O=c1nc(-c2ccccc2)c2ccccc2[nH]1,.,.,.,.,/,/
O=C(C1CCN(S(=O)(=O)c2ccccc2)CC1)N1CCCC2CCCCC21 (centres undefined),.,6.2,.,.,.,.
CCN(c1ccccc1)c1cc(N2CCOCC2)c2nonc2c1[N+](=O)[O-],.,.,.,.,/,/
CC(C)c1ccc(N2C(=O)NC(=O)/C(=C/c3ccc(O)cc3)C2=O)cc1,.,.,.,.,/,/
COc1ccccc1C(=O)Nc1ccc(N2CCCS2(=O)=O)cc1,.,.,.,.,/,/
CC(C)CS(=O)(=O)Nc1ccc2c(c1)CCCN2S(=O)(=O)c1ccc(F)cc1,.,5.2,.,.,.,.
CC(C)C1=CC(=Nc2ccc(S(N)(=O)=O)cc2)C=C(C(C)C)C1=O,.,14.4,.,.,.,.
COc1ccccc1N1CC(C(=O)Nc2nnc(SC3CCCC3)s2)CC1=O (centres undefined),.,6.2,.,.,.,.
O=C(O)c1cccc2c1NC(c1ccccc1)C1CC=CC21 (centres undefined),.,.,.,.,/,/
COc1ccc2c(c1)CCC/C2=N\NC(=O)c1ccc(CN2CCOCC2)cc1,.,.,.,.,/,/
Oc1cccc(Nc2ncnc3sc4c(c23)CCC4)c1,.,.,.,.,/,/
COc1ccc(C(=O)c2ccc(OC)c(OC)c2)cc1OC,.,.,.,.,/,/
O=C1C(N2CCCCC2)=C/C(=N/S(=O)(=O)c2ccccc2)c2ccccc21,.,.,.,.,/,/
SMILES,TEAD-YAP block,GPR151 activ,FBW7 activator,MITF primary,GPR151 conf act,GPR119 counter
CC1CCCC(NS(=O)(=O)c2ccc(F)c(C(=O)Nc3cc(Cl)ccc3Cl)c2)C1C (centres undefined),.,7.3,.,.,.,.
CC(C)NC(=O)Cn1nc2c3ccccc3nc(C3CC3)n2c1=O,.,.,.,.,/,/
CCC(=O)N1CCc2cc(S(=O)(=O)CCC(=O)NC3CCCCCC3)ccc21,.,5.0,.,.,.,.
O=C(Nc1ccc2nn(-c3cccc4ccccc34)nc2c1)c1ccc(-c2ccc(Cl)cc2)o1,.,.,.,.,/,/
O=C(CCN1c2ccccc2Sc2ccccc21)N1CCOCC1,.,5.8,.,.,.,.
O=C(Cc1cn(-c2ccc(Cl)nn2)c2ccccc12)NCCOc1ccccc1,.,6.9,.,.,.,.
CN1CCN(C(=O)c2ccc(-c3nc(NCCO)c4ncn(-c5ccccc5)c4n3)cc2)CC1,.,.,.,.,/,/
CC(=O)N1CN(Cc2cccnc2)Cc2c1sc1c2CCCC1,.,.,.,.,/,/
CCOC(=O)C1CCN(C(=O)C(C)(C)Oc2ccc(Cl)cc2)CC1,.,5.7,.,.,.,.
CCc1ccc2oc(-c3cc(NC(=O)c4cccc(C)c4)ccc3O)nc2c1,.,.,.,.,/,/
CSc1nc(N)nc(SC(C(=O)O)c2ccccc2)c1C#N (centres undefined),.,8.6,.,.,.,.
CCOc1ccc2nc(N3CCC(C(=O)Nc4ccc(OC)cc4)CC3)sc2c1,.,.,.,.,/,/
c1ccc(CN2CCN(Cc3nnnn3Cc3cccs3)CC2)cc1,.,5.9,.,.,.,.
CC1=C(C(=O)Nc2cccc(C(F)(F)F)c2)C(c2cccs2)C2=C(CCCC2=O)N1 (centres undefined),.,6.5,.,.,.,.
CCOc1ccc(NC(=O)CN2CCCC(c3nc4ccccc4[nH]3)C2)cc1 (centres undefined),.,.,.,.,/,/
CCN(CC)c1nc(NCCCN2CCCC2=O)nc(NC2CC2)n1,.,5.1,.,.,.,.
Cc1ccc(N2NC(=O)/C(=C/c3cc([N+](=O)[O-])cc(C)c3O)C2=O)cc1Cl,.,.,.,.,/,/
CCNS(=O)(=O)c1ccc(Cl)c(OC)c1,.,8.0,.,.,.,.
FC(F)(F)c1ccc(Cn2cnc3c(NC4CC4)nc(-c4ccc(N5CCOCC5)nc4)nc32)cc1,.,8.0,.,.,.,.
O=C(C1CCN(c2ccc(N3CCOCC3)nn2)CC1)N1CCc2ccccc2C1,.,.,.,.,/,/
Cc1ccc(S(=O)(=O)n2c(SCC(=O)NCCc3ccccc3)nc3ccccc32)cc1,.,5.4,.,.,.,.
COc1cc(/C=C2\SC(=Nc3ccccc3)N(c3ccccc3)C2=O)ccc1Oc1ccc([N+](=O)[O-])cc1C(F)(F)F,.,.,.,.,/,/
Cc1c(C(=O)Nc2ccc(NC(=O)c3ccco3)c(Cl)c2)cccc1[N+](=O)[O-],.,7.3,.,.,.,.
COc1ccc(NC(=O)CC(C)S(=O)(=O)c2ccc3c(c2)OCC(=O)N3)cc1OC (centres undefined),.,9.6,.,.,.,.
COc1ccccc1CNC(=O)COc1cccc2ccccc12,.,5.6,.,.,.,.
SMILES,TEAD-YAP block,GPR151 activ,FBW7 activator,MITF primary,GPR151 conf act,GPR119 counter
COc1ccc(C2CC(=O)c3c([nH]c(C(=O)OCCOC(C)C)c3C)C2)cc1 (centres undefined),.,.,.,.,/,/
O=C(Nc1ccccc1[N+](=O)[O-])c1cc(Br)ccc1Cl,.,5.9,.,.,.,.
O=C(NCCCO)/C(=C/c1ccccc1F)NC(=O)c1ccccc1,.,5.0,.,.,.,.
CC(C)N(C)Cc1nnnn1CC(=O)N1CCN(c2ccccc2O)CC1,.,5.0,.,.,.,.
CCN1CCN(CC(=O)Nc2ccc(C(C)=O)cc2)CC1,.,7.5,.,.,.,.
COCCNC(=O)c1ccccc1NC(=O)C(C)N(c1ccc(OC)cc1)S(C)(=O)=O (centres undefined),.,6.7,.,.,.,.
CCNc1nc(NCCN(C(C)C)C(C)C)c2ncn(C3CCCCC3)c2n1,.,.,.,.,/,/
CCN(CC)C(=O)C1CCCN(c2cc(C(=O)NCc3nc4ccccc4[nH]3)ccn2)C1 (centres undefined),.,6.6,.,.,.,.
C=CCNC(=O)c1cc(I)ccc1NC(=O)c1ccc(F)cc1,.,11,.,.,.,.

# Screens from PubChem.
